# Compounds with a hit are over-represented: about 19% of the library has one in this group of screens.
# Cycloheximide cs = counter-screen hit for Shiga toxin inhibitors, cycloheximide; AID 2314; cell reporter, cycloheximide protein synthesis inhibition counterscreen; max response, %; actives 12% (n = 300,000); in the data active = max response mostly above about 13%, no sharp cut-off; inactive = mostly below about 14%; also: read at 38.3 µM for the half of the compounds with a filed dose; 0% is about no effect
# Shiga toxin inh = blocks Shiga toxin action in Vero cells. Vero cells, Shiga toxin protein synthesis inhibition reporter. inhibition, % at 38.7 µM. actives 9.2% (n = 290,000). AID 2315; in the data active = inhibition mostly above about 28%, no sharp cut-off; inactive = mostly below about 43%; also: 0% is about no effect
# AMA1-RON2 inh = inhibitors of Plasmodium falciparum AMA1-RON2 interaction | AlphaScreen AMA1-biotinylated RON2 peptide binding | Potency, µM (doses to about 58.2 µM), inactives show at the top dose activity change, negative = inhibition, hits mostly inhibitors | actives 0.2% (n = 360,000);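 also: potency is read from the fitted curve at half-maximal effect; 0% = vehicle wells and -100% = peptide control; nearly all actives have a fitted effect of over 45% in size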
#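 AMA1 (3D7) with his tag at 25 nM final met compounds first, then biotinylated RON2 peptide at 25 nM; detection used donor plus acceptor beads, 10 µg/mL apiece, read by AlphaScreen after 30 min at room temperature.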
# SARS PLpro yeast = inhibitors of SARS-CoV papain-like protease in yeast. actives 0.19% (n = 330,000). S. cerevisiae expressing SARS-CoV PLpro, growth rescue. Potency, µM (highest dose often 32.9 µM), for the others: at the highest dose activity, positive = growth rescue, hits mostly activators; calls by dose curve; also: potency is read from the fitted curve at half-maximal effect; 0% is about no effect; nearly all actives have a fitted effect of over 55% in size
# Pf growth 96h = P. falciparum growth inhibition at 96 hours. Potency, µM (top dose mostly 28.7 µM), for the others: at the highest dose activity change, negative = inhibition, most hits filed as inhibitors. AID 504834. P. falciparum luciferase reporter growth, 96 h. actives 6.9% (n = 320,000); also: potency is read from the fitted curve at half-maximal effect; % is scaled to controls: 0 for no effect and ±100 for the full control effect
#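 P. falciparum expressing integrated firefly luciferase grown in erythrocytes (2% hematocrit, 0.05% parasitemia final) with compounds for 96 hours at 37 C, 5% CO2. Growth inhibition read as loss of luminescence after adding luciferase detection reagent.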
# Pf growth 48h = inhibits P. falciparum growth in the first generation, 48 h; Potency, µM (titrated, usually from 28.7 µM), without a hit: at the highest dose activity change, negative = inhibition, actives largely listed as inhibitors; P. falciparum luciferase growth in erythrocytes, 48 h; actives 5.9% (n = 310,000); AID 504832; also: potency is read from the fitted curve at half-maximal effect; % is scaled to controls: 0 for no effect and ±100 for the full control effect
#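 A one-generation exposure of luciferase-tagged malaria parasites in RPMI 1640/Albumax erythrocyte culture, 37 C and 5% CO2. Inhibition is inferred from decreased luminescence after adding detection reagent.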
# Active calls of the source: *; i = inactive; u = inconclusive; x = not tested or not shown; + = active, no number; [ ] = another dose, or the depositor's remark. Unless noted, calls follow the shape of the dose curve; as a rule, active = well fitted curve in the direction sought with a large enough effect; inconclusive = small, poorly fitted or top-dose-only effect, or another doubt; inactive = no such curve, though single readings can be large; an effect the other way counts as inactive or inconclusive.
SMILES,Cycloheximide cs,Shiga toxin inh,AMA1-RON2 inh,SARS PLpro yeast,Pf growth 96h,Pf growth 48h
CC(C)Cc1cc(C(=O)Nc2ccc(F)cc2F)no1,56.2*,90.4*,8.3%,-5.1%,u,77.2%
Cc1ccc(OCCn2cc(/C=N/NC(=O)c3ccncc3)c3ccccc32)cc1,-1.9,22.3,11.2%,u,u,u
Nc1nonc1C(=O)NCCNCc1cc(Br)ccc1OCc1ccccc1F,-5.4,-14.6,15.7%,-1.4%,u,3.29µM*
COc1ccc(S(=O)(=O)N2CCOCC2)cc1NC(=O)CCOc1ccc(C(C)(C)C)cc1,x,x,1.7%,2.7%,u,u
CCCNC(=O)C(Cc1ccc(OC)cc1)NC(=O)c1ccc(Cl)cc1 (centres undefined),x,x,-1.8%,1.2%,11.8%,-2.1%
O=C1Cc2cc(NS(=O)(=O)c3ccc([N+](=O)[O-])cc3)cc3c2N1CCC3,x,x,0.2%,-1.2%,9.6%,-7.9%
CNC(=O)c1cc2c(=O)n3cccc(C)c3nc2n(C(C)C)c1=N,-0.5,-10.5,u,8.0%,u,0.3%
Cc1nn(Cc2ccccc2Cl)c2sc(C(=O)NCc3ccc4c(c3)OCO4)cc12,14.5,-2.0,-11.4%,1.0%,11.7µM*,x
C[C@H](CO)N1C[C@H](C)[C@@H](CN(C)C(=O)Nc2ccc3c(c2)OCO3)Oc2ccc(NC(=O)Nc3ccc4c(c3)OCO4)cc2C1=O,x,x,-15.1%,-4.1%,x,x
COC(=O)c1cccc(C23CC4(C2)[C@H](CN(Cc2ccc(-c5ccccc5)cc2)[C@@H]4c2ccccc2)C3c2ccccc2)c1 (some centres undefined),-3.6,3.6,3.5%,1.9%,1.65µM*,11.7µM*
COCCn1nnnc1C(C(C)C)N(Cc1cccnc1)Cc1ccccc1Cl (centres undefined),-0.8,-1.8,3.2%,0.8%,-0.4%,10.4µM*
O=C(CN1C(=O)COc2ccc(Cl)cc21)Nc1ccccn1,-2.6,-2.9,-21.7%,0.3%,u,-14.5%
O=C(Nc1nnc(-c2ccc(F)cc2)s1)c1ccco1,8.7,33.8,-1.7%,-0.5%,u,75.2%
CCCCCC(=O)N1C[C@@H](n2cc(COC(=O)c3ccccc3)nn2)[C@H](O)C[C@@H]1c1ccccc1,x,x,0.0%,x,x,x
COc1cc2c3nnc(-c4ccc(F)cc4)c-3cn(Cc3ccccc3)c2cc1OC,0.8,12.5,-16.7%,10.0%,0.415µM*,u
O=C(CSCc1cccc(F)c1)NCc1ccccc1,47.6*,172.8*,42.4%,1.3%,2.08µM*,302.4%
COc1ccccc1OCC(=O)NCCSCc1cccc(Cl)c1,-3.6,-11.1,-26.9%,-29.2%,11.7µM*,10.6%
CC(=O)Nc1cccc(N)c1,x,x,3.3%,-2.6%,33.2%,31.4%
N=c1c2c(ncn1CCN1CCOCC1)Oc1ccc3ccccc3c1C2c1ccccc1 (centres undefined),-3.4,-8.3,-8.5%,-13.9%,4.65µM*,x
COc1ccc(NC(=O)Nc2ccc(F)cc2F)cc1,38.0*,67.7*,6.9%,-0.5%,-15.0%[5.75 µM],160.1%
CCn1cc(C(=O)NC(=S)Nc2cccc(O)c2)cn1,28.1*,57.9*,5.0%,-2.0%,109.9%,x
Cc1c(C(=O)NCCN2C(=O)S/C(=C\c3cccnc3)C2=O)cccc1[N+](=O)[O-],-1.0,-5.9,13.5%,0.9%,u,5.22µM*
O=C(NCC1CCCO1)c1ccc(N2CCCCC2)c([N+](=O)[O-])c1 (centres undefined),43.0*,44.5*,-4.0%,-1.2%,u,6.0%
Cc1ccc(CNC(=O)CSCc2cccc(F)c2)cc1,45.9*,65.4,-1.4%,-1.9%,-0.5%,85.8%
CCCc1noc2c1/C(=N\O)CC(c1ccccc1)C2 (centres undefined),-2.0,12.5,3.9%,-1.9%,u,9.28µM*
SMILES,Cycloheximide cs,Shiga toxin inh,AMA1-RON2 inh,SARS PLpro yeast,Pf growth 96h,Pf growth 48h
C/C(=N\NC(=O)CNC(=O)c1cccc(F)c1)c1ccc2ccccc2c1,-4.2,-9.8,-8.0%,-0.2%,33.7%,28.0%
NC(=O)CSc1nnc(-c2ccc([N+](=O)[O-])cc2)o1,18.8*,40.0,12.5%,0.6%,-3.7%,-5.0%
CC(C)COc1ccc(C(=O)OCCN2CCOCC2)cc1,25.0*,36.3*,-23.6%,3.5%,x,21.9%
Cc1ccc(C(=O)Nc2nc(C)c(C(=O)Nc3ccc4c(c3)CCC4)s2)cc1,45.4*,47.8*,-10.2%,3.4%,-1.7%,138.9%
O=C(CSc1nncs1)N1c2ccccc2Sc2ccccc21,-3.6,-23.0,0.2%,-2.2%,x,13.1µM*
CC(C)NC(=O)C1(C)Cc2c(-c3ccc(N(C)C)cc3)ccnc2O1 (centres undefined),x,x,-3.8%,x,x,x
COC(=O)c1ccc(COc2ccccc2/C=N/Nc2cccc(C(=O)O)c2)cc1,55.3*,80.0*,10.0%,-1.1%,36.2%,8.2%
COc1cc2c(cc1OC)-c1c(OC)c(OC)cc3c1[C@H](C2)N(C)CC3,-4.6,-16.0,-6.4%,0.6%,3.7µM*,u
CC(C)NC(=O)N(C)C[C@H]1OCCCC[C@H](C)Oc2ccc(NC(=O)NC3CCCCC3)cc2C(=O)N([C@H](C)CO)C[C@@H]1C,x,x,-4.5%,x,x,x
CC(C)CCN1CCC[C@]2(N[C@H](c3ccc(C(F)(F)F)cc3)[C@@H]3C(=O)N(Cc4ccccc4)C(=O)[C@@H]32)C1=O,x,x,1.9%,x,x,x
COc1ccc(-n2cnc3sc(-c4ccccc4)cc3c2=O)cc1,43.1*,42.6,-1.6%,-0.4%,-7.3%,165.1%
Cc1ccc(N)c(C(=O)c2ccc(Br)cc2)c1,24.5,30.0,15.8µM*,-1.4%,-7.2%,28.5%
COc1ccc2nc(N3CCN(C(=O)C4COc5ccccc5O4)CC3)sc2c1 (centres undefined),x,x,u,1.7%,35.5%,4.6%
CCCc1cc(C(N)=O)c(NC(=O)c2ccco2)s1,28.5*,+,22.9%,-1.7%,0.415µM*,52.3%
N=C1/C(=C\c2ccc(OC(=O)c3ccc(F)cc3)cc2)C(=O)N=C2SC(N3CCCC3)=NN12,15.3,11.2,100.8%,-3.1%,u,-0.8%
COc1ccccc1N1CCN(C(=O)CCCn2nc(C)c([N+](=O)[O-])c2C)CC1,0.6,-6.8,-7.4%,0.6%,10.4µM*,4.7%
CCC1CCCCN1Cc1c(O)ccc2c(=O)c(-c3ccccc3OC)coc12 (centres undefined),x,x,-2.4%,x,x,x
CCOc1ccc(NC(=O)COC(=O)c2cc(C)oc2C)cc1,x,x,-8.8%[11.6 µM],-3.8%,x,x
CCOC(=O)c1cc(C#N)c(N2CCNCC2)nc1C(F)(F)F,-1.3,-9.1,-4.1%,0.8%,99.0%,u
COc1cc2nc(N3CCN(C(=O)C4COc5ccccc5O4)CC3)nc(N)c2cc1OC (centres undefined),-2.6,-12.8,-19.3%,-3.6%,3.7µM*,4.65µM*
NC(c1csc(Nc2ccc(C(F)(F)F)cn2)n1)C1CCCCC1 (centres undefined),x,x,70.1%,x,x,x
CNC(=S)SCCOc1ccc(C)cc1,-6.5,-7.2,56.0%,29.0%,-16.2%,4.6%
CN1CCN(S(=O)(=O)c2ccc(N(C)Cc3ccc(C(F)(F)F)cc3)c([N+](=O)[O-])c2)CC1,x,x,u,3.3%,u,10.4µM*
COC(=O)C1=C(c2ccc3ccccc3c2)C[C@@H]2CC[C@H]1N2C(=O)NCC1CC1,x,x,-3.0%,-2.5%,u,3.29µM*

# High-throughput results deposited in PubChem by National Center for Advancing Translational Sciences (NCATS).
